Assay outcomes deposited in PubChem BioAssay by The Scripps Research Institute Molecular Screening Center.
Hits are enriched below; roughly 2.2% of the tested compounds scored in any of these assays.
OPRM1-OPRD1 inv: inverse agonists of MOR-DOR heterodimerization, primary screen, cell-based, luminescence; AID 504357, 2011; inhibition, % at 9.3 µM; 0.21% of 340,000 active; cell-based MOR-DOR heterodimer luminescence, inverse agonism; Mu-type opioid receptor (Homo sapiens) + Delta-type opioid receptor (Homo sapiens), …; in the data active = inhibition above about 22%, passing the limit was not always enough
HTR5A inv ctr: HTR5A inverse agonists in luminescence cell assay, primary screen, counter-screen for OPRM1-OPRD1 heterodimer inverse agonist project, full-deck HTS. 5-hydroxytryptamine receptor 5A (Homo sapiens), P47898. HTR5A cell line, inverse agonism. inhibition, % at 9.3 µM. 0.083% of 340,000 active. AID 504634, 2011; in the data active = inhibition mostly above about 23%, no sharp cut-off; inactive = mostly below about 18%
Target sequence (P47898 whole entry, looked up): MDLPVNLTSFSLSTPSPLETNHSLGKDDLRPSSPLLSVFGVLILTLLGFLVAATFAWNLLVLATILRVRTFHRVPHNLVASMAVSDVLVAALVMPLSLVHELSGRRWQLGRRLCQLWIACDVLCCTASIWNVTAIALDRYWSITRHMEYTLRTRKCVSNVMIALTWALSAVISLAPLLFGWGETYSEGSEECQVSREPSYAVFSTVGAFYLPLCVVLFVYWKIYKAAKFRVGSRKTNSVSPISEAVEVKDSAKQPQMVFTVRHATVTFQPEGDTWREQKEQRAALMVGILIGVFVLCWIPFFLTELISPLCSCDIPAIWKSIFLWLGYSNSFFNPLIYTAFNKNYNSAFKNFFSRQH
HTR5A ag: HTR5A agonists in luminescence cell assay, primary screen, counter-screen for OPRM1-OPRD1 heterodimer agonist project, full-deck HTS | 5-hydroxytryptamine receptor 5A (Homo sapiens), P47898 | cell-based | activation, % at 9.3 µM | 0.61% of 340,000 active; in the data active = activation mostly above about 9.5%, no sharp cut-off; inactive = mostly below about 7.6%
HGIII-sPLA2 inh: human group III sPLA2 inhibitors, primary screen, biochemical, QFRET, BODIPY PC-A2 liposome substrate | Group 3 secretory phospholipase A2 (Homo sapiens), Q9NZ20 | QFRET BODIPY PC-A2 liposome hydrolysis, fluorescence | inhibition, % at 12.2 µM | 0.56% of 370,000 active | AID 743126, 2013;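 active = inhibition above mean plus 3 SD of compounds lying within the high and low control bounds, cut at about 19% in these data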
HTR2A ag: mouse Htr2a agonists via beta-arrestin recruitment, primary screen, cell-based, luminescence; AID 624169, 2012; activation, % at 7.6 µM; CHO-K1 mHTR2A beta-arrestin complementation; percent of 30 µM serotonin response; 0.66% of 360,000 active; 5-hydroxytryptamine receptor 2A (Mus musculus), P35363;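 active = activation above a run cutoff, the mean activation of all tested compounds plus 3 SD, cut at about 14% in these data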
OPRM1-OPRD1 ag: agonists of OPRM1-OPRD1 heterodimerization, primary screen, cell-based, luminescence | Mu-type opioid receptor (Homo sapiens) + Delta-type opioid receptor (Homo sapiens), … | cells | activation, % at 9.3 µM | 0.3% of 340,000 active | AID 504326, 2011; in the data active = activation above about 18%
hGIII sPLA2 conf: human group III sPLA2 inhibitors, confirmation, biochemical, QFRET, triplicate; shares compounds with HGIII-sPLA2 inh; recombinant hGIII-sPLA2, BODIPY PC-A2 QFRET fluorescence; inhibition, % at 12.2 µM; 34% of 2,000 active;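 active = mean inhibition across triplicates above the hit cutoff set in the earlier primary screen, cut at about 19% in these data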
BODIPY interf: 535nm fluorescence optical interference, confirmation, artefact control for HGIII-sPLA2 inhibitor project, biochemical, QFRET; shares compounds with HGIII-sPLA2 inh; BODIPY FL product fluorescence interference; inhibition, % at 12.2 µM; 8.5% of 2,000 active;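 active = average inhibition above the solvent-only control mean plus 3 SD, cut at about 6% in these data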
A number is an active result.

Screening Cc1cccc2sc(NNC(=O)c3cc(-c4cccs4)nc4ccccc34)nc12 returned OPRM1-OPRD1 inv inactive, HTR5A inv ctr inactive, HTR5A ag inactive, HGIII-sPLA2 inh 50, HTR2A ag inactive, OPRM1-OPRD1 ag inactive, hGIII sPLA2 conf 49 and BODIPY interf 8.8.
CCOc1ccc(NCC2CCOC(C)(C)C2)cc1 (stereo not given) was read as OPRM1-OPRD1 inv inactive, HTR5A inv ctr inactive, HTR5A ag inactive, HGIII-sPLA2 inh 20, HTR2A ag inactive, OPRM1-OPRD1 ag inactive, hGIII sPLA2 conf inactive and BODIPY interf inactive.
Screening Cc1ccn2c(Nc3ccccc3)c(-c3ccccn3)nc2c1 returned OPRM1-OPRD1 inv inactive, HTR5A inv ctr inactive, HTR5A ag inactive, HGIII-sPLA2 inh 20, HTR2A ag inactive, OPRM1-OPRD1 ag inactive, hGIII sPLA2 conf inactive and BODIPY interf inactive.
`O=c1oc(-c2cccc(C(F)(F)F)c2)nn1-c1ccc(C(F)(F)F)cn1` gave OPRM1-OPRD1 inv inactive, HTR5A inv ctr inactive, HTR5A ag inactive, HGIII-sPLA2 inh 21, HTR2A ag inactive, OPRM1-OPRD1 ag inactive, hGIII sPLA2 conf 42 and BODIPY interf 25.
`Cc1ccc(-c2nc(CS(=O)(=O)CC(=O)NCCN3CCOCC3)c(C)o2)cc1` gave OPRM1-OPRD1 inv inactive, HTR5A inv ctr inactive, HTR5A ag inactive, HGIII-sPLA2 inh inactive, HTR2A ag inactive and OPRM1-OPRD1 ag inactive.
O=c1ccn([C@@H]2O[C@H](CNCc3ccccc3)[C@@H](O)[C@H]2O)c(=O)[nH]1 was read as HGIII-sPLA2 inh inactive and HTR2A ag inactive.
Screening COc1ccc(C(CCNC(C)c2ccccc2)C(C)C)cc1 (stereo not given) returned HGIII-sPLA2 inh inactive and HTR2A ag inactive.
`CCCCn1c(N)c(Sc2ccc(Cl)cc2)c(=O)[nH]c1=O` gave OPRM1-OPRD1 inv inactive, HTR5A inv ctr inactive, HTR5A ag inactive, HGIII-sPLA2 inh inactive, HTR2A ag inactive and OPRM1-OPRD1 ag inactive.
`CCCn1c(-c2ccncc2)n[nH]c1=S` gave OPRM1-OPRD1 inv inactive, HTR5A inv ctr inactive, HTR5A ag inactive, HGIII-sPLA2 inh inactive, HTR2A ag inactive and OPRM1-OPRD1 ag inactive.
For Cc1ccc(-c2sc(C(=O)NN)c(C)c2C#N)cc1 the results were OPRM1-OPRD1 inv inactive, HTR5A inv ctr inactive, HTR5A ag inactive, HGIII-sPLA2 inh 24, HTR2A ag inactive, OPRM1-OPRD1 ag inactive, hGIII sPLA2 conf inactive and BODIPY interf inactive.
Screening CCOC(=O)c1c(C)[nH]c(C(=O)N/N=C/c2cc([N+](=O)[O-])ccc2O)c1C returned OPRM1-OPRD1 inv inactive, HTR5A inv ctr inactive, HTR5A ag inactive, HGIII-sPLA2 inh 24, HTR2A ag inactive, OPRM1-OPRD1 ag inactive, hGIII sPLA2 conf inactive and BODIPY interf 6.1.
For Cc1ccc(/C=N/n2c(-c3ccco3)n[nH]c2=S)cc1 the results were OPRM1-OPRD1 inv inactive, HTR5A inv ctr inactive, HTR5A ag inactive, HGIII-sPLA2 inh 22, HTR2A ag inactive, OPRM1-OPRD1 ag inactive, hGIII sPLA2 conf inactive and BODIPY interf inactive.
CN(CCc1ccccn1)C(=O)Cn1nc(-c2ccccc2)ccc1=O was read as HGIII-sPLA2 inh inactive.
For CCN(CC)S(=O)(=O)c1cccc(C(=O)N/N=C/c2cccc(O)c2O)c1 the results were OPRM1-OPRD1 inv inactive, HTR5A inv ctr inactive, HTR5A ag inactive, HGIII-sPLA2 inh 23, HTR2A ag inactive, OPRM1-OPRD1 ag inactive, hGIII sPLA2 conf inactive and BODIPY interf inactive.
For CC(C)c1ccc(NC(=S)NNC(=O)c2cccnc2)cc1 the results were OPRM1-OPRD1 inv inactive, HTR5A inv ctr inactive, HTR5A ag inactive, HGIII-sPLA2 inh inactive, HTR2A ag inactive and OPRM1-OPRD1 ag inactive.
